How the values were obtained:
Experiment in all cases: log2 ratio of Biotin-Ahx-Ub-VS probe labelling (fragment/DMSO); higher = less target engagement (more negative = stronger competition), active = hit call of the paper (q ≤ 0.05, log2 ratio ≤ -1)
Settings in all cases: compound concentration: 200 uM; treatment time: 3 h
USP19 = molecular target: T1, USP19 (UniProt O94966)
T1 sequence (whole entry): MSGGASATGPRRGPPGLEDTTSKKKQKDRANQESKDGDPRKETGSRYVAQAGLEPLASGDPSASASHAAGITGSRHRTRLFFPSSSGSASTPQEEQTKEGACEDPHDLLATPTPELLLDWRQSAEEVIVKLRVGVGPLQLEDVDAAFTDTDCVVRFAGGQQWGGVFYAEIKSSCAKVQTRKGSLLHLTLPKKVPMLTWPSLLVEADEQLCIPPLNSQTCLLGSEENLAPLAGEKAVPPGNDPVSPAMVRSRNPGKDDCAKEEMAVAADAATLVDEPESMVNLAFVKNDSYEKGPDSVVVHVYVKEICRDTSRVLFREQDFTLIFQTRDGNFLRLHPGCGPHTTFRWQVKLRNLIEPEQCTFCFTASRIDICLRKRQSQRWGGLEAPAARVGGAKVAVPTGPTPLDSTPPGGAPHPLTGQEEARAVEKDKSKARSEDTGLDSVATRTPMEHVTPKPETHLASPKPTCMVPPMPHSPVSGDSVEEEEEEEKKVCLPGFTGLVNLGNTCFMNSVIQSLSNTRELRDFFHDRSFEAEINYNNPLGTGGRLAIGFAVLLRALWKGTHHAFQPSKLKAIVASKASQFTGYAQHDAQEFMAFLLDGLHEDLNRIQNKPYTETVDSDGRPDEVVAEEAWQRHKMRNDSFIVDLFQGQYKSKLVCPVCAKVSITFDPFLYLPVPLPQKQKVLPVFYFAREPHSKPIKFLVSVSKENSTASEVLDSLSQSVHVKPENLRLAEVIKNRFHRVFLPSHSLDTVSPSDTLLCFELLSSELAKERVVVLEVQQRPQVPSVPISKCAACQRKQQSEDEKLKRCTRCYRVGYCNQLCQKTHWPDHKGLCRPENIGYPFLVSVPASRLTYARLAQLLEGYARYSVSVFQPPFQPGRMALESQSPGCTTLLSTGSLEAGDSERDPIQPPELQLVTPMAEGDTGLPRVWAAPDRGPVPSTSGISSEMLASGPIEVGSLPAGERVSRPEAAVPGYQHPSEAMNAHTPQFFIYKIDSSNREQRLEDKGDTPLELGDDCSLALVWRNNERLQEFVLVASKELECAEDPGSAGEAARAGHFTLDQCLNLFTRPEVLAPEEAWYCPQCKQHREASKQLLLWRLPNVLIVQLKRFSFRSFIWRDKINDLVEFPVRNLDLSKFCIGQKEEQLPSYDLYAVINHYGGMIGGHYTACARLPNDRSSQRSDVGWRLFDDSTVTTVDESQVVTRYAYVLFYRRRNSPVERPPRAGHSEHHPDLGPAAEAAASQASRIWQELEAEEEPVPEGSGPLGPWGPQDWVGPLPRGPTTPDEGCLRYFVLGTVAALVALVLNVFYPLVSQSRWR
In short: (§1)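 Labelling with Biotin-Ahx-Ub-VS (0.5 µM final, 1 h) followed a 3 h triplicate treatment of HEK293T lysate (495 µg per sample, Tris/CHAPS/IGEPAL buffer with protease inhibitors) with fragment at 200 µM or vehicle. Labelled DUBs were NeutrAvidin-enriched, digested with LysC and trypsin, and run by diaPASEF LC-MS/MS. The values, average log2 fragment/vehicle ratios by unpaired t-test, come from global-median-normalised Spectronaut label-free quantities. Proteins with ≥2 unique peptides were used.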

USP22 = molecular target: T2, USP22 (UniProt Q9UPT9)
T2 sequence (whole entry): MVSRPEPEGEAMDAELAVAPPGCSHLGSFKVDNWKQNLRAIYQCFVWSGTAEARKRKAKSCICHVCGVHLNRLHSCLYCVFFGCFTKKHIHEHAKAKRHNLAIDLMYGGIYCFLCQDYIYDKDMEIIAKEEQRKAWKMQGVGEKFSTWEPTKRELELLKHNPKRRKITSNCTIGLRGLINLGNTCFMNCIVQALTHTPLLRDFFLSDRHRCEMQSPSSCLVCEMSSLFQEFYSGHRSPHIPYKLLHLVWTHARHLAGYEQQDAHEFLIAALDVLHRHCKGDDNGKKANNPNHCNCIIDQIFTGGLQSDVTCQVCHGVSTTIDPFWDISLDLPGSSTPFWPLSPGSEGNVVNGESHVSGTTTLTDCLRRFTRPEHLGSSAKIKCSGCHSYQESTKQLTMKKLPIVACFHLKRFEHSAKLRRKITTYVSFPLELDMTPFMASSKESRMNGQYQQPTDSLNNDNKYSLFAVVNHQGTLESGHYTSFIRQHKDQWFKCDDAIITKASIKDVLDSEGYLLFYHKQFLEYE
In short: as §1

USP24 = USP24 (UniProt Q9UPU5)
In short: as §1

USP25 = molecular target: T3, USP25 (UniProt Q9UHP3)
T3 sequence (whole entry): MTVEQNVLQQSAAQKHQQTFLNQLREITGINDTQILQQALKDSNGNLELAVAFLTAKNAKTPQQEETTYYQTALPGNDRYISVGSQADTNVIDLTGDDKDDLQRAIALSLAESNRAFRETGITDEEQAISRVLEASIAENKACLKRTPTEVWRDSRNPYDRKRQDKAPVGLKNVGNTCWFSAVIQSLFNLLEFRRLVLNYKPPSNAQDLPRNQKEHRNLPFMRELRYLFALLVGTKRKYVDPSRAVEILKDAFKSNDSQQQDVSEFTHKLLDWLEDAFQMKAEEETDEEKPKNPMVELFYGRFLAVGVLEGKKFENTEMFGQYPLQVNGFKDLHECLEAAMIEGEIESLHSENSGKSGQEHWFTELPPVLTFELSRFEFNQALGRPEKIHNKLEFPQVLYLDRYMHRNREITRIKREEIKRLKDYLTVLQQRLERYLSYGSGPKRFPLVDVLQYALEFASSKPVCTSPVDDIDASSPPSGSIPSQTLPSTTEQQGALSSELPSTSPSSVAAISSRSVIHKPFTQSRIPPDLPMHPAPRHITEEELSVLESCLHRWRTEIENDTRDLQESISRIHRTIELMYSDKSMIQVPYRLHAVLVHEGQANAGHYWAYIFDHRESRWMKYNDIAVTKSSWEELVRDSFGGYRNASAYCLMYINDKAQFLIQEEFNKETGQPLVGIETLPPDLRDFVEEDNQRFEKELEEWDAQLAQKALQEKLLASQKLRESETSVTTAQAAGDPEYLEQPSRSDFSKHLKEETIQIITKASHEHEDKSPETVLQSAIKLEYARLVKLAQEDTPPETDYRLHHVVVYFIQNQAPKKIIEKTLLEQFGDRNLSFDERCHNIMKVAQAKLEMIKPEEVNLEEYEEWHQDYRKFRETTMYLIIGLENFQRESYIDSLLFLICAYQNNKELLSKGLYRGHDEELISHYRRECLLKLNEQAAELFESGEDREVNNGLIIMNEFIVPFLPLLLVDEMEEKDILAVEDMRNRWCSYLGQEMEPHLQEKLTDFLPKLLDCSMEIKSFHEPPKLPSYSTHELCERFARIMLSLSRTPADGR
In short: as §1

USP28 = molecular target: T4, USP28 (UniProt Q96RU2)
T4 sequence (whole entry): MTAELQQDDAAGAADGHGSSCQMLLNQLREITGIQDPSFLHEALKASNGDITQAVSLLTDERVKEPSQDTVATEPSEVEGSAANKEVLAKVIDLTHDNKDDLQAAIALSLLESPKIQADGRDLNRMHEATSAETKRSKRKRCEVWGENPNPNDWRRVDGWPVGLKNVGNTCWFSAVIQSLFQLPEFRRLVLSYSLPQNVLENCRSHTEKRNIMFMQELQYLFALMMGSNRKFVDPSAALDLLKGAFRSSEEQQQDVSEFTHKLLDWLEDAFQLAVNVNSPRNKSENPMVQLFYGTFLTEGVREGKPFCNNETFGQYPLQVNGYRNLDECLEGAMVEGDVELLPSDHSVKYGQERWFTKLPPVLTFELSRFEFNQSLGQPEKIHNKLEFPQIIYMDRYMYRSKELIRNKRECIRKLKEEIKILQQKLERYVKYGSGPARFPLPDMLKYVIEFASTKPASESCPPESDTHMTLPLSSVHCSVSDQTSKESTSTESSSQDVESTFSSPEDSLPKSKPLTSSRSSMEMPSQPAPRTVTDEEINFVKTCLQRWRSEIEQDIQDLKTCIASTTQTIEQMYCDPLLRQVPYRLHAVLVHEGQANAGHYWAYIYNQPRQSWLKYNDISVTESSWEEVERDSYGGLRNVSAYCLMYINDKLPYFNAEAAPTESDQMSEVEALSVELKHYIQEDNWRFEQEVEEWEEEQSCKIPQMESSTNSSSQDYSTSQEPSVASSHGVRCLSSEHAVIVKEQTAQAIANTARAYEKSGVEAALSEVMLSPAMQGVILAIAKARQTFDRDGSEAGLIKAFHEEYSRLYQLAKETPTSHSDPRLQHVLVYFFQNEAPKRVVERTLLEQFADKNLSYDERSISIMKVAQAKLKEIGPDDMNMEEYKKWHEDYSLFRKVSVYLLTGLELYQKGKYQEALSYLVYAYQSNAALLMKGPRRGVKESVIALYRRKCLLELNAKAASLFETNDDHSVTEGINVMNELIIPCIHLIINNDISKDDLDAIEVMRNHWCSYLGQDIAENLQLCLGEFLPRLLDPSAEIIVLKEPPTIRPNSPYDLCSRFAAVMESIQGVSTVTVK
In short: as §1

Measured: log2 ratio of Biotin-Ahx-Ub-VS probe labelling

Chain of USP24 (Q9UPU5 whole entry): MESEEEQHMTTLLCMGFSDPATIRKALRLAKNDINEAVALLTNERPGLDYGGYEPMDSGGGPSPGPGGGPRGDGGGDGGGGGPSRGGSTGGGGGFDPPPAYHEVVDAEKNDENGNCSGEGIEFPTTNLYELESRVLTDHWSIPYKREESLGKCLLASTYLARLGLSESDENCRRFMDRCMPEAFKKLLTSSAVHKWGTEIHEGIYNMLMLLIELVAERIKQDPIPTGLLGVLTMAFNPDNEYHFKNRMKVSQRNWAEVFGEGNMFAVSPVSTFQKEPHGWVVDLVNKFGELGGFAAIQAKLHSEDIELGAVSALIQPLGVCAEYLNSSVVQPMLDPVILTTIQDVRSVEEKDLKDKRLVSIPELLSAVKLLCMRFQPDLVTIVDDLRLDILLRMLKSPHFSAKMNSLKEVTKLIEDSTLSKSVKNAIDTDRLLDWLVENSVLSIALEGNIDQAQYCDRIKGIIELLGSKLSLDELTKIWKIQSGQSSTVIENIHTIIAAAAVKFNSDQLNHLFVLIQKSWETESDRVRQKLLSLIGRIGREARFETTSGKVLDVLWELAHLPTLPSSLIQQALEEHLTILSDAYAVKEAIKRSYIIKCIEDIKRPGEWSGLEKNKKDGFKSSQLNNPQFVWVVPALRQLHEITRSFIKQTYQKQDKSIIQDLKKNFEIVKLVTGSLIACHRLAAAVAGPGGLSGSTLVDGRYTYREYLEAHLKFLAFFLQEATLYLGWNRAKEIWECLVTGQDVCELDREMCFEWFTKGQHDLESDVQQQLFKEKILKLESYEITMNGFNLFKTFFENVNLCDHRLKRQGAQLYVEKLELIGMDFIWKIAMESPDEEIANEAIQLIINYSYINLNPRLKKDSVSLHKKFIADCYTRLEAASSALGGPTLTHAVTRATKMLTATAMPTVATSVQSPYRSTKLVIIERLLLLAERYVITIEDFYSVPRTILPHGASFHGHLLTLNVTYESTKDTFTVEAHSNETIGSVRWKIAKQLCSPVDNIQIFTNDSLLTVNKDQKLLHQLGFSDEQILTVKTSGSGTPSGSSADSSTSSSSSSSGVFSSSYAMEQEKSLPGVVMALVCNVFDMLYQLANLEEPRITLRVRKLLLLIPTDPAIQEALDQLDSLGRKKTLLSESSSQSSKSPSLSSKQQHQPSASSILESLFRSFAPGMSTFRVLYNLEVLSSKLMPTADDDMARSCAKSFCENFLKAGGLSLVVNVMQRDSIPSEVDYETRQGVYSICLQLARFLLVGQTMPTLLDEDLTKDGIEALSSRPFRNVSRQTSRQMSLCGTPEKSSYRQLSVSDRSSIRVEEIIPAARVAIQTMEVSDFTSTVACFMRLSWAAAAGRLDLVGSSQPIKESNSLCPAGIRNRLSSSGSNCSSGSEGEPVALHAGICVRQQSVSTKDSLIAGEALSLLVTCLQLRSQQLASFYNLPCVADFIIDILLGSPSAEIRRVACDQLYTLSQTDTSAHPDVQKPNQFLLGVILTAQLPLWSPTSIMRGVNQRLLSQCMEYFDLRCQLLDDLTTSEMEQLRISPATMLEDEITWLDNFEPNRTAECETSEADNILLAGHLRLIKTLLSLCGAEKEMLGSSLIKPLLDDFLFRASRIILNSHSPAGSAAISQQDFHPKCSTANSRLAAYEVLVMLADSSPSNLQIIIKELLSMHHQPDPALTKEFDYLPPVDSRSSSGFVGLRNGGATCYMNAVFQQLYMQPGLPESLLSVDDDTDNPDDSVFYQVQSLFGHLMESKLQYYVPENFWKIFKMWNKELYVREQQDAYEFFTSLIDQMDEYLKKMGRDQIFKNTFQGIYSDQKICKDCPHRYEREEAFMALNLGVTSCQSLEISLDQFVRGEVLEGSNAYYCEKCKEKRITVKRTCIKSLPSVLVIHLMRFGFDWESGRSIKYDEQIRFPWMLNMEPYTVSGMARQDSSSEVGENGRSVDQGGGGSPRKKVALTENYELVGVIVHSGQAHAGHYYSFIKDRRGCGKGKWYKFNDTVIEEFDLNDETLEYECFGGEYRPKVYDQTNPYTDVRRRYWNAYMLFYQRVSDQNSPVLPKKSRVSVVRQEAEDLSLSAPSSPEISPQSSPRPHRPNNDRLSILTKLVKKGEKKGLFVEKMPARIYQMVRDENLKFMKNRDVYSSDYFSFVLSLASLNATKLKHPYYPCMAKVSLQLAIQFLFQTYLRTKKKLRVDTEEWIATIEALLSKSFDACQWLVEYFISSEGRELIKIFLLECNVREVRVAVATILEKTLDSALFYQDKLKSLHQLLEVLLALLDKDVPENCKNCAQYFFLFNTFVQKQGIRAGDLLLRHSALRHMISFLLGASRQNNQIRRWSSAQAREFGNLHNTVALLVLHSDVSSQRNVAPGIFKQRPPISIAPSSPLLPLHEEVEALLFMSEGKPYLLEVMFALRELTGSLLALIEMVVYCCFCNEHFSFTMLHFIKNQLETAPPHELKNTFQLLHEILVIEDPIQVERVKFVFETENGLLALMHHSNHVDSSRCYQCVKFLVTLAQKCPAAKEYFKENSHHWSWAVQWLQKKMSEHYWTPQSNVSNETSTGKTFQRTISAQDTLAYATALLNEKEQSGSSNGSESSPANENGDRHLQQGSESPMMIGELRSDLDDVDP

CC(=O)C1CCCCN1C(=O)CCl (stereo not given)
inactive: USP19 -0.14 | USP22 0.0806 | USP24 0.0726 | USP25 0.106 | USP28 -0.2

— the supplement of paper PMC11732987, “Enantioselective OTUD7B fragment discovery through chemoproteomics screening and high-throughput optimisation” (Communications Chemistry, 2025)
